Results: PubChem BioAssay AID1159580 (chemical genetic matrix, 2015)
The campaign covered roughly 5,500 compounds. About 2,000 (36%) were called active. Inconclusive results (about 18%) are left out. Rule as the data show it: active = normalized growth mostly below about 0.91 (no sharp cut-off); inconclusive = no clear call, values can overlap the other calls; inactive = mostly above about 0.92. The list shows a part of the results.

Assay: chemical genetic growth profiling, strain panel (AID 1159580);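 also: tested at 20 µM; growth read once vehicle control cultures reached saturation at 30 °C; 1 = growth at the plate median or of vehicle wells; lower values mean less growth of the strain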
Conditions: growth OD
[1] = S. cerevisiae deletion strains, locus YAL013W, strain DEP1, hits give low values
[2] = S. cerevisiae deletion strains, locus YBR229C, strain ROT2, hits give low values
[3] = S. cerevisiae deletion strains, locus YCL061C, strain MRC1, hits give low values
[4] = S. cerevisiae deletion strains, locus YDL101C, strain DUN1, hits give low values
[5] = S. cerevisiae deletion strains, locus YDR150W, strain NUM1, hits give low values
[6] = S. cerevisiae deletion strains, locus YEL061C, strain CIN8, hits give low values
[7] = S. cerevisiae deletion strains, locus YGR078C, strain PAC10, hits give low values
[8] = S. cerevisiae deletion strains, locus YGR229C, strain SMI1, hits give low values
[9] = S. cerevisiae deletion strains, locus YHR030C, strain SLT2, hits give low values
[10] = S. cerevisiae deletion strains, locus YHR087W, strain rtc3, hits give low values
[11] = S. cerevisiae deletion strains, locus YJR043C, strain POL32, hits give low values
[12] = S. cerevisiae deletion strains, locus YJR075W, strain HOC1, hits give low values
[13] = S. cerevisiae deletion strains, locus YLR039C, strain RIC1, hits give low values
[14] = S. cerevisiae deletion strains, locus YLR058C, strain SHM2 (second series), hits give low values
[15] = S. cerevisiae deletion strains, locus YLR085C, strain ARP6, hits give low values
[16] = S. cerevisiae deletion strains, locus YLR262C, strain YPT6, hits give low values
[17] = S. cerevisiae deletion strains, locus YML094W, strain GIM5, hits give low values
[18] = S. cerevisiae deletion strains, locus YMR219W, strain ESC1, hits give low values
[19] = S. cerevisiae deletion strains, locus YMR263W, strain SAP30, hits give low values
[20] = S. cerevisiae deletion strains, locus YMR307W, strain GAS1, hits give low values
[21] = S. cerevisiae deletion strains, locus YNL153C, strain GIM3, hits give low values
[22] = S. cerevisiae deletion strains, locus YNL298W, strain CLA4 (second series), hits give low values
[23] = S. cerevisiae deletion strains, locus YNL322C, strain KRE1, hits give low values
[24] = S. cerevisiae deletion strains, locus YNR030W, strain Alg12, hits give low values
[25] = S. cerevisiae deletion strains, locus YPL055C, strain LGE1, hits give low values
[26] = S. cerevisiae deletion strains, locus YPL241C, strain CIN2, hits give low values
[27] = S. cerevisiae deletion strains, locus YPR135W, strain CTF4, hits give low values

Measured: normalized growth

COC(=O)c1ccc(S(=O)(=O)N2CCC(C(N)=O)CC2)n1C
inactive: [1] 0.97 | [2] 1 | [3] 0.99 | [4] 0.97 | S. cerevisiae deletion strains, locus YDL134C, strain PPH21, hits give low values 1.03 | [5] 0.881 | [6] 1.02 | [7] 0.989 | [8] 1 | [9] 1.05 | [10] 0.993 | [11] 0.983 | [12] 0.988 | S. cerevisiae deletion strains, locus YKL190W, strain CNB1, hits give low values 1.02 | [13] 1.01 | [14] 0.991 | [15] 1.06 | [16] 1.03 | [17] 0.999 | [18] 0.99 | [19] 0.981 | [20] 1.05 | [21] 1.01 | [22] 1.06 | [23] 1 | [24] 1.04 | [25] 0.852 | [26] 1.02 | [27] 1

CCOC(=O)c1ccc(NC(N)=S)cc1
inactive: [1] 1.01 | [2] 1.01 | [3] 0.994 | [4] 0.994 | [5] 0.941 | [6] 0.998 | [7] 0.993 | [8] 1 | [9] 1.03 | [10] 0.992 | [11] 0.997 | [12] 0.956 | [13] 1.01 | [14] 0.998 | [15] 0.974 | [16] 1.05 | [17] 0.966 | [18] 0.998 | [19] 0.935 | [20] 0.935 | [21] 0.979 | [22] 1 | [23] 1.01 | [24] 1 | [25] 0.949 | [26] 0.986 | [27] 0.968 | S. cerevisiae strains, strain wild type, hits give low values 1.01

CCOC(=O)/C(C#N)=C(\Nc1ccc(C(=O)OCC)cc1)SC
active: [9] 0.815 | S. cerevisiae deletion strains, locus YLR113W, strain HOG1, hits give low values 0.706 | S. cerevisiae deletion strains, locus YPL256C, strain CLN2, hits give low values 0.751
inactive: S. cerevisiae deletion strains, locus YAR019C, strain CDC15, hits give low values 0.982 | S. cerevisiae deletion strains, locus YBL105C, strain PKC1, hits give low values 0.977 | S. cerevisiae deletion strains, locus YBR135W, strain CKS1, hits give low values 0.98 | S. cerevisiae deletion strains, locus YBR136W, strain MEC1, hits give low values 0.974 | S. cerevisiae deletion strains, locus YBR160W, strain CDC28, hits give low values 0.98 | S. cerevisiae deletion strains, locus YDL017W, strain CDC7, hits give low values 0.978 | S. cerevisiae deletion strains, locus YDL028C, strain MPS1, hits give low values 0.984 | [4] 0.977 | S. cerevisiae deletion strains, locus YDL108W, strain KIN28, hits give low values 0.972 | S. cerevisiae deletion strains, locus YDL132W, strain cdc53, hits give low values 0.981 | S. cerevisiae deletion strains, locus YDL214C, strain PRR2, hits give low values 0.929 | S. cerevisiae deletion strains, locus YDR052C, strain DBF4, hits give low values 0.983 | S. cerevisiae deletion strains, locus YDR054C, strain cdc34, hits give low values 0.984 | S. cerevisiae deletion strains, locus YDR226W, strain ADK1, hits give low values 0.979 | S. cerevisiae deletion strains, locus YDR477W, strain SNF1, hits give low values 0.954 | S. cerevisiae deletion strains, locus YER123W, strain YCK3, hits give low values 0.91 | S. cerevisiae deletion strains, locus YER133W, strain GLC7, hits give low values 0.945 | S. cerevisiae deletion strains, locus YFL009W, strain cdc4, hits give low values 0.978 | S. cerevisiae deletion strains, locus YFL029C, strain CAK1, hits give low values 0.982 | S. cerevisiae deletion strains, locus YFR003C, strain YPI1, hits give low values 0.977 | S. cerevisiae deletion strains, locus YFR019W, strain FAB1, hits give low values 0.968 | S. cerevisiae deletion strains, locus YFR028C, strain CDC14, hits give low values 0.979 | S. cerevisiae deletion strains, locus YGR040W, strain KSS1, hits give low values 0.946 | S. cerevisiae deletion strains, locus YGR052W, strain FMP48, hits give low values 0.959 | S. cerevisiae deletion strains, locus YGR092W, strain DBF2, hits give low values 0.947 | S. cerevisiae deletion strains, locus YHR079C, strain IRE1, hits give low values 0.841 | S. cerevisiae deletion strains, locus YHR082C, strain KSP1, hits give low values 0.998 | S. cerevisiae deletion strains, locus YHR205W, strain SCH9, hits give low values 0.872 | S. cerevisiae deletion strains, locus YIL147C, strain SLN1, hits give low values 0.98 | S. cerevisiae deletion strains, locus YJL095W, strain BCK1, hits give low values 0.934 | S. cerevisiae deletion strains, locus YJL128C, strain PBS2, hits give low values 0.913 | S. cerevisiae deletion strains, locus YJL157C, strain FAR1, hits give low values 0.945 | S. cerevisiae deletion strains, locus YJR016C, strain ILV3, hits give low values 0.99 | S. cerevisiae deletion strains, locus YJR066W, strain TOR1 (second series), hits give low values 0.941 | S. cerevisiae deletion strains, locus YJR066W, strain TOR1, hits give low values 0.985 | S. cerevisiae deletion strains, locus YKL048C, strain ELM1, hits give low values 0.921 | S. cerevisiae deletion strains, locus YKL067W, strain YNK1, hits give low values 0.928 | S. cerevisiae deletion strains, locus YKL101W, strain HSL1, hits give low values 0.908 | S. cerevisiae deletion strains, locus YKL193C, strain SDS22, hits give low values 0.984 | S. cerevisiae deletion strains, locus YKL203C, strain TOR2, hits give low values 0.977 | S. cerevisiae deletion strains, locus YLR133W, strain CKI1, hits give low values 0.953 | S. cerevisiae deletion strains, locus YLR403W, strain SFP1, hits give low values 0.954 | S. cerevisiae deletion strains, locus YML070W, strain DAK1, hits give low values 0.909 | S. cerevisiae deletion strains, locus YMR001C, strain CDC5, hits give low values 0.981 | S. cerevisiae deletion strains, locus YMR205C, strain PFK2 (second series), hits give low values 0.949 | S. cerevisiae deletion strains, locus YMR277W, strain FCP1, hits give low values 0.983 | S. cerevisiae deletion strains, locus YNL006W, strain LST8, hits give low values 0.98 | S. cerevisiae deletion strains, locus YNL020C, strain ARK1, hits give low values 0.944 | S. cerevisiae deletion strains, locus YNL161W, strain CBK1, hits give low values 0.978 | S. cerevisiae deletion strains, locus YNL183C, strain NPR1, hits give low values 0.948 | S. cerevisiae deletion strains, locus YNL207W, strain RIO2, hits give low values 0.975 | S. cerevisiae deletion strains, locus YNL222W, strain SSU72, hits give low values 0.982 | S. cerevisiae deletion strains, locus YNL307C, strain MCK1 (second series), hits give low values 0.931 | S. cerevisiae deletion strains, locus YOL078W, strain AVO1, hits give low values 0.994 | S. cerevisiae deletion strains, locus YOL136C, strain PFK27, hits give low values 0.912 | S. cerevisiae deletion strains, locus YOR061W, strain CKA2, hits give low values 0.949 | S. cerevisiae deletion strains, locus YOR119C, strain RIO1, hits give low values 1.02 | S. cerevisiae deletion strains, locus YOR231W, strain MKK1, hits give low values 0.864 | S. cerevisiae deletion strains, locus YOR329C, strain SCD5, hits give low values 0.98 | S. cerevisiae deletion strains, locus YPL031C, strain PHO85, hits give low values 0.957 | S. cerevisiae deletion strains, locus YPL153C, strain RAD53, hits give low values 0.954 | S. cerevisiae deletion strains, locus YPL204W, strain HRR25, hits give low values 0.948 | S. cerevisiae deletion strains, locus YPL209C, strain IPL1, hits give low values 0.982 | S. cerevisiae deletion strains, locus YPR025C, strain CCL1, hits give low values 0.979 | S. cerevisiae deletion strains, locus YPR106W, strain ISR1, hits give low values 0.978 | S. cerevisiae deletion strains, locus YPR111W, strain DBF20, hits give low values 0.947 | S. cerevisiae deletion strains, strain NNK1, hits give low values 0.959 | S. cerevisiae deletion strains, strain TSCII, hits give low values 0.984

CCOC(=O)c1ccc(NC(=O)CCC(=O)O)cc1
inactive: [1] 0.994 | [2] 0.983 | [4] 0.978 | [5] 0.99 | [6] 0.99 | [7] 0.99 | [9] 1.07 | [10] 0.982 | [11] 1.01 | [12] 1 | [13] 1.06 | [14] 0.987 | [15] 1.02 | [16] 1.05 | [17] 1 | [18] 0.991 | [19] 0.981 | [20] 1.01 | [21] 1.01 | [22] 1.01 | [23] 0.989 | [24] 1.02 | S. cerevisiae deletion strains, locus YOL006C, strain TOP1, hits give low values 1.04 | [25] 1 | [26] 1.01 | [27] 1.13

O=C1N(c2ccccc2)c2ccccc2C1(Cc1ccncc1)Cc1ccncc1
inactive: S. cerevisiae deletion strains, locus YAL040C, strain CLN3, hits give low values 1.01 | S. cerevisiae deletion strains, locus YCL061C, strain MRC1 (second series), hits give low values 1.01 | [5] 1 | S. cerevisiae deletion strains, locus YDR363W, strain ESC2, hits give low values 1.03 | S. cerevisiae deletion strains, locus YER002W, strain NOP16, hits give low values 0.988 | [12] 1.02 | [20] 0.997 | S. cerevisiae deletion strains, locus YNL175C, strain NOP13, hits give low values 0.996 | S. cerevisiae deletion strains, locus YNL197C, strain WHI3, hits give low values 0.997 | S. cerevisiae deletion strains, locus YNL224C, strain SQS1, hits give low values 1 | [23] 1.03 | S. cerevisiae deletion strains, locus YOR083W, strain WHI5 (second series), hits give low values 1.02 | [25] 1.03 | [26] 0.995
